This test in a line: NCI Yeast Anticancer Drug Screen. Data for the sgs1 mgt1 strain (AID 161).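 Also: 0% = growth of cultures given vehicle only.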 The conditions noted are these: S. cerevisiae sgs1 mgt1 strain, hits give high values. How it is done:
Growth inhibition of yeast strains with defined genetic alterations is measured as a screen for potential anti-cancer activity. Selected strains with alterations in DNA damage repair or cell cycle control were exposed to compounds and growth inhibition was measured relative to vehicle treated controls. The strain used in this assay is sgs1 mgt1

Setting [1] is: at 5.0 µM (retest, dose inferred, filed as 0.5).
Setting [2] is: at 50.0 µM (retest, dose inferred, filed as 5.0).

Each structure is given as a SMILES string. About 79,000 compounds went through this panel and 15% of them were active in at least one assay; those are over-represented in the sample as a whole. A number with no mark means an inactive call. Active and inactive are the calls of the source. Rule as the data show it: active = growth inhibition above about 70%; inactive = the rest.

As to `CCO/C=C1\C(=O)C=C(C)CC1c1ccc(OC)c(OC)c1OC` (configuration not stated), the growth inhibition runs as follows: under setting [1], 7%; under setting [2], 86% (active); (at 50.0 µM) 47.6%.

Take `COc1ccc(C(=O)C(c2ccc(OC)cc2)C2(O)C(=O)Nc3c(C)cc(Cl)cc32)cc1` (configuration not stated): the growth inhibition is, setting by setting: under setting [1], -9%; under setting [2], -9%; (at 50.0 µM) 87.8% (active).

In the case of `CCC(=O)C(C(=O)CC)c1c(OC(=O)c2ccccc2)ccc(O)c1C(=O)OC`, the growth inhibition runs as follows: under setting [1], 4%; under setting [2], 71% (active); (at 50.0 µM) 71.4% (active).

Regarding `CCOC(=O)c1ccc(NC(=O)O/N=C(/Cl)CC)cc1`, the growth inhibition runs as follows: under setting [1], -26%; under setting [2], 75% (active); (at 50.0 µM) 80.1% (active).

Regarding `COc1ccccc1NC(=O)C1=C(C)NC(C)=C(C(=O)Nc2ccccc2OC)C1c1ccc(C2C(C(=O)Nc3ccccc3OC)=C(C)NC(C)=C2C(=O)Nc2ccccc2OC)cc1`, the growth inhibition by setting is: under setting [1], 37%; under setting [2], 92% (active); (at 50.0 µM) 77.5% (active).

For `CC(=O)Nc1ccc(S(=O)(=O)N/N=C/c2cc(I)cc([N+](=O)[O-])c2O)cc1`, the growth inhibition was 14% under setting [1], 69% under setting [2] and 89.7% (active) (at 50.0 µM).

Consider `N=Nc1c(OC(=O)Nc2ccccc2)[nH]c2ccccc12`, for which the growth inhibition by setting is: under setting [1], -1%; under setting [2], 69%; (at 50.0 µM) 13.8%.

Regarding `CC1=C(C(=O)Nc2ccccc2C)C(c2ccccc2F)C(C(=O)Nc2ccccc2C)=C(C)N1`, the growth inhibition is -2% under setting [1], 6% under setting [2] and 6.6% (at 50.0 µM).

As to `CCOC(=O)c1[nH]c(Br)c(-c2ccc(OC)c(OC)c2)c1Br`, the growth inhibition reads like this: under setting [1], 1%; under setting [2], 98% (active); (at 50.0 µM) 97.2% (active).

For `COc1ccc2nc3cc(Cl)ccc3c(NCCC[N+](C)(C)CCCCCCCCCCCCCCCC[N+](C)(C)CCCNc3c4ccc(Cl)cc4nc4ccc(OC)cc34)c2c1`, the growth inhibition by setting is: under setting [1], 77% (active); under setting [2], 98% (active); (at 50.0 µM) 40.4%.

For the compound `O=C1CCS(=O)(=O)c2ccccc21`, the growth inhibition is, setting by setting: under setting [1], 24%; under setting [2], 99% (active); (at 50.0 µM) 57.7%.

With `CC(=O)OC1=C(CC(C)C)C(=O)c2ccccc2C1=O`, the growth inhibition is 7% under setting [1], 88% (active) under setting [2] and 78.6% (active) (at 50.0 µM).

Regarding `CC(=O)OCc1c2ccccc2c(C)c2c1cc(F)c1ccccc12`, the growth inhibition under setting [1] was 52%, the growth inhibition under setting [2] is 90% (active) and the growth inhibition (at 50.0 µM) is 98.1% (active).

Consider `O/N=C\c1ccc(-c2ccccc2)cc1`, for which the growth inhibition is -8% under setting [1], 88% (active) under setting [2] and 87% (active) (at 50.0 µM).

(Values after PubChem BioAssay (NCI).)
